This is an account of results in PubChem BioAssay (EPA / NIEHS).

Molecules are shown by their SMILES. Inconclusive results are not listed. Active and inactive are the calls of the source. How the source made its calls: active means hit-call score of the fitted dose curve at least 0.9, where 1 is the maximum; inconclusive means response in the unintended direction; inactive means score below 0.9.

As usually defined, the AC50 is the concentration at which the activity in the assay is half-maximal.

Sequence of Peroxisome proliferator-activated receptor gamma (Homo sapiens) (P37231 whole entry, looked up, the tested form may be a part): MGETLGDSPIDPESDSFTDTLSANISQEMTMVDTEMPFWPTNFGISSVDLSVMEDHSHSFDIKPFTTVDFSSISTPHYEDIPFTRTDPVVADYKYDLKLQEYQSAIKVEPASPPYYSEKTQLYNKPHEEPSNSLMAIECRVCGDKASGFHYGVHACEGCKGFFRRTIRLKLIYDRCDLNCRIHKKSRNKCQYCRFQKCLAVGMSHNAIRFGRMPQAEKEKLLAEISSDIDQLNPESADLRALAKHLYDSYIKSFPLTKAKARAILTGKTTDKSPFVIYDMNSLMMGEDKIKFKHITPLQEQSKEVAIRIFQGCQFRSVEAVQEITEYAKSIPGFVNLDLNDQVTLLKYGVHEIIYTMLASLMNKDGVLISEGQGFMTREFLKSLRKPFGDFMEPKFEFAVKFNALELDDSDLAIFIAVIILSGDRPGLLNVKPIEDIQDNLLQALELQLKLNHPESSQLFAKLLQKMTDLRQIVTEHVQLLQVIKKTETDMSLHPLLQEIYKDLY
Sequence of Retinoic acid receptor alpha (Homo sapiens) (P10276 whole entry, looked up, the tested form may be a part): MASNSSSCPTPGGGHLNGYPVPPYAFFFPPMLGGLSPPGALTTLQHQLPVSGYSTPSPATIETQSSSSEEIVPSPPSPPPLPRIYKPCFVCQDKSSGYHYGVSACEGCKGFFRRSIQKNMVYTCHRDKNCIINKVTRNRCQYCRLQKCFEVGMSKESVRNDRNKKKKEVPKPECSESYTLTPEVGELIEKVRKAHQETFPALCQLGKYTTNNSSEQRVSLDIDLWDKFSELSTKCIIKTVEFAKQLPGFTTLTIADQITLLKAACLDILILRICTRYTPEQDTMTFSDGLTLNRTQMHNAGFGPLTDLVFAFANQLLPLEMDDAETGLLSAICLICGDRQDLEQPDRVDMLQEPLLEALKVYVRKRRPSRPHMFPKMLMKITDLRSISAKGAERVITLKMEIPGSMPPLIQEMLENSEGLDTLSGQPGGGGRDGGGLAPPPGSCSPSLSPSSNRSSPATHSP
Sequence of human Retinoic Acid Receptor beta (RARb), RARB (gene 5915) (P10826 whole entry, looked up, the tested form may be a part): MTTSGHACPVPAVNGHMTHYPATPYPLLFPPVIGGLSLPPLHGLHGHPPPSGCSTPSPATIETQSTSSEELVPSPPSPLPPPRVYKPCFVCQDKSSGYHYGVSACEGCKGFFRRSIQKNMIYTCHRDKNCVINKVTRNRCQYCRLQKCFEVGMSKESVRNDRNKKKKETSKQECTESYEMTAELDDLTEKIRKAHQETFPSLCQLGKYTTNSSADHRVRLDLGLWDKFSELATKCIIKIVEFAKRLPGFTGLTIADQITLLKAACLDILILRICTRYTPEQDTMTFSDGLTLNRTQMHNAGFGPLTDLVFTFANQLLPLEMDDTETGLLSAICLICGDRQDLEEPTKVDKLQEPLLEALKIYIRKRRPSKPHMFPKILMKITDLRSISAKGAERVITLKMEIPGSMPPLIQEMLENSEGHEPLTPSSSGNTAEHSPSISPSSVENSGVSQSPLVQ
Sequence of human Peroxisome Proliferator-activated Receptor delta (PPARd), PPARD (gene 5467) (Q03181 whole entry, looked up, the tested form may be a part): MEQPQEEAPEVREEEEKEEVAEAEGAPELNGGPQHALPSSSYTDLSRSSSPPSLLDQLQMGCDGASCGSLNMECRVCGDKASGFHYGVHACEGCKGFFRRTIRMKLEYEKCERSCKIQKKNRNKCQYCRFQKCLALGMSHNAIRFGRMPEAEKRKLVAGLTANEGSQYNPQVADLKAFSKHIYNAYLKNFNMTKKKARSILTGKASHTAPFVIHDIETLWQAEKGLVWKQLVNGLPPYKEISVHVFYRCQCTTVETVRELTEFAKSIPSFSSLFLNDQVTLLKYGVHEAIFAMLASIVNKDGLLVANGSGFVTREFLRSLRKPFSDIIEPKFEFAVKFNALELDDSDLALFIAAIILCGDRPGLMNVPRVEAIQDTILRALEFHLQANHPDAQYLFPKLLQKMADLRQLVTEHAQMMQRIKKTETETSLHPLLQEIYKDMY

One test concerns the target human Peroxisome Proliferator-activated Receptor delta (PPARd), PPARD (gene 5467) (UniProt Q03181). Description: ATG_PPARd_TRANS: Attagene TRANS-FACTORIAL HepG2 Assay for human Peroxisome Proliferator-activated Receptor delta (PPARd) (AID 2283002). Summed up:
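Transient HepG2 transfection (multiple GAL4-UAS RTUs, chimeric receptor-Gal4); 24 h dosing; total RNA → oligo(dT) RT → PCR → 6-FAM primer extension → HpaI cut → CE. Positive direction vs DMSO.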
Turning to `Cc1ccc2c(c1)C(=O)c1ccccc1C2=O`, the outcome was inactive.
Turning to `CCC(C)OC(=O)c1ccc(O)cc1` (stereo unspecified), the compound was classed as inactive.
Consider `CCN(CCO)c1cccc(C)c1`, for which the compound was classed as inactive.
Same read-out and setting: in the case of `CC(=O)OCCC1CCCCC1` it was “inactive”; in that of `O=C(Nc1cccc(C(F)(F)F)c1)c1cc(Br)cc(Br)c1O`, “inactive”.
As to `CCCCCCCCCCc1ccccc1`, the compound was classed as inactive.
In the case of `O=C(Oc1ccccc1)c1ccc2ccccc2c1O`, the outcome was inactive.
As to `O=C1c2ccccc2C(=O)C1c1nc2ccccc2c(Br)c1O`, the compound was called inactive.
On to `O=c1[nH]nc(-c2ccc([N+](=O)[O-])o2)o1`, for which the call was inactive.
In the case of `CC=CCO`, the compound was classed as inactive.
Take `CC(C)=CCC[C@H](C)CCO`: the result was inactive.
With `CCCCCCCC(C)=O`, the compound was classed as inactive.
Take `c1ccc(CCCc2ccncc2)cc1`: the call was inactive.
Same read-out and setting: in the case of `CC=C1CC2C=CC1C2` (stereo unspecified) it was “inactive”; in that of `OC1CCCCCCCCCCC1`, “inactive”.
On to `CCOCC(=O)O`, for which the result was inactive.
Same read-out and setting: in the case of `CC1(C)S[C@@H]2[C@H](NC(=O)COc3ccccc3)C(=O)N2[C@H]1C(=O)O` it was “inactive”; in that of `CCCOCCOCCOCCO`, “inactive”.
Still for that read-out and setting: in the case of `C=C1C2CCC(C2)C1(C)C` (stereo unspecified) it was “inactive”.
With `C=CC(C)(CCC=C(C)C)OC(=O)C(C)C` (stereo unspecified), the compound was classed as inactive.
Consider `CCCCCCCCCCCCCOP(=O)(O)O`, for which the compound was classed as inactive.
On to `Cc1cc(C)c(C)cc1C`, for which the call was inactive.
For the compound `CC(=O)C=CC1C(C)=CCC(C)C1(C)C` (stereo unspecified), the call was inactive.
In the case of `NCCCN1CCN(CCCN)CC1`, the compound was called inactive.

The next test concerns the target human Retinoic Acid Receptor beta (RARb), RARB (gene 5915) (UniProt P10826). Description: ATG_RARb_TRANS: Attagene TRANS-FACTORIAL HepG2 Assay for human Retinoic Acid Receptor beta (AID 2283004). Summed up: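 Readout is reporter mRNA induction: RNA reverse-transcribed, PCR-amplified, FAM-labelled, HpaI-cut and resolved by capillary electrophoresis. Transiently transfected HepG2 cells carrying exogenous NR–Gal4 chimeras were dosed for 24 h; activity fitted upward relative to DMSO.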
Consider `O=C1OC(=O)c2cc(Oc3ccc4c(c3)C(=O)OC4=O)ccc21`, for which the call was inactive.
As for `CC=CCO`, the call was inactive.
As to `OC1CCCCCCCCCCC1`, the call was inactive.
Take `C=CC(C)(CCC=C(C)C)OC(=O)C(C)C` (stereo unspecified): the outcome was inactive.

Another test concerns the target Retinoic acid receptor alpha (Homo sapiens) (UniProt P10276). Description: ATG_RARa_TRANS: Attagene TRANS-FACTORIAL HepG2 Assay for human Retinoic Acid Receptor alpha (RARa) (AID 2283005). Summed up: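 Reporter transcripts, measured by RT-PCR with fluorescent labeling and capillary electrophoresis after 24 h dosing, reflect activity of an exogenous human RARa–GAL4 fusion in transiently transfected HepG2. Fitted for increase relative to DMSO.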
On to `Nc1ccc(N=Nc2ccccc2)c(N)n1`, for which the result was inactive.
On to `O=C(Nc1cccc(C(F)(F)F)c1)c1cc(Br)cc(Br)c1O`, for which the call was inactive.
Take `COc1cc(C)ccc1C(C)C`: the compound was called inactive.
Consider `O=C1C=CC(=O)O1`, for which the compound was called inactive.
As to `Cc1cc(C)c(C(=O)O)c(C)c1`, the result was inactive.
`CC(C)=CC1CC(C)CCO1` (stereo unspecified): the compound was called inactive.
For the compound `CC(=O)NS(=O)(=O)c1ccc(N)cc1`, the compound was classed as inactive.
On to `C=C1C2CCC(C2)C1(C)C` (stereo unspecified), for which the result was inactive.
Consider `O=S(=O)(O)c1ccccc1C=Cc1ccc(-c2ccc(C=Cc3ccccc3S(=O)(=O)O)cc2)cc1`, for which the compound was classed as inactive.
On to `NCCCN1CCN(CCCN)CC1`, for which the compound was classed as inactive.

Another test deals with Peroxisome proliferator-activated receptor gamma (Homo sapiens) (UniProt P37231). Put plainly: ATG_PPARg_TRANS: Attagene TRANS-FACTORIAL HepG2 Assay for human Peroxisome Proliferator-activated Receptor-gamma (PPARg) (AID 2283007). An outline of the steps:
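Chimeric NR-Gal4 transactivation is measured in transiently transfected HepG2 cells by reporter mRNA induction at 24 h. Detection uses RT-PCR with fluorescent labelling and capillary electrophoresis; DMSO defines baseline.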
In the case of `O=C(O)c1cc(Cl)cc([N+](=O)[O-])c1Cl`, the outcome was inactive.
Take `Cc1ccc2c(c1)C(=O)c1ccccc1C2=O`: the concentration at half-maximal activity (AC50) was 15.1 µM (active).
On to `CCC(C)OC(=O)c1ccc(O)cc1` (stereo unspecified), for which the concentration at half-maximal activity (AC50) is 62.1 µM (active).
For the compound `CCN(CCO)c1cccc(C)c1`, the call was inactive.
In the case of `CC(C)(C)c1ccc(OC(=O)c2ccccc2O)cc1`, the outcome was inactive.
For the compound `COC(=O)/C=C\C(=O)O`, the concentration at half-maximal activity (AC50) was 35.2 µM (active).
For `CC(=O)OCCC1CCCCC1`, the compound was called inactive.
For `O=C(O)c1ccccc1Nc1cccc(C(F)(F)F)c1`, the half-maximal activity concentration (AC50) is 6.64 µM (active).
On to `O=C(Nc1cccc(C(F)(F)F)c1)c1cc(Br)cc(Br)c1O`, for which the concentration at half-maximal activity (AC50) is 2.57 µM (active).
Take `CCCCCCCCCCc1ccccc1`: the compound was classed as inactive.
The same measure, in the same setting: the result for `FC(F)(F)C(=NOCC1OCCO1)c1ccc(Cl)cc1` reads “inactive”.
Take `O=C1c2ccccc2C(=O)C1c1nc2ccccc2c(Br)c1O`: the AC50 was 11.5 µM (active).
Take `CC(C)=CCC[C@H](C)CCO`: the call was inactive.
Consider `Cc1cc(C)c(C(=O)O)c(C)c1`, for which the compound was called inactive.
Turning to `c1ccc(CCCc2ccncc2)cc1`, the AC50 is 13.9 µM (active).
On the same count and under the same terms, in the case of `CC=C1CC2C=CC1C2` (stereo unspecified) it was 25.9 µM (active); in that of `Cc1cc(O)c(Cl)c(C)c1Cl`, 21.9 µM (active).
`C=CC(=O)OCCC(=O)O`: the call was inactive.
On the same count and under the same terms, the result for `OC1CCCCCCCCCCC1` reads “inactive”; that for `C=CC(C)(CCC=C(C)C)OC(=O)C(C)C` (stereo unspecified), “inactive”.
As for `O=S(=O)(O)c1ccccc1C=Cc1ccc(-c2ccc(C=Cc3ccccc3S(=O)(=O)O)cc2)cc1`, the compound was classed as inactive.
`Cc1cc(C)c(C)cc1C`: the call was inactive.
Take `CC(=O)C=CC1C(C)=CCC(C)C1(C)C` (stereo unspecified): the compound was called inactive.
